Drawing on PubChem BioAssay (EPA / NIEHS), this text covers outcome and AC50 for nine molecules.

Where “and” joins values, the source holds several entries; their conditions need not be identical. Identical values can stand only once. Results filed as inconclusive are left out. Some structures have more than one record in an assay (separate samples or runs), and their calls can disagree. Calls of active or inactive are those of the source. Rule for the calls, unless noted: active = hit-call score of the fitted dose curve at least 0.9, where 1 is the maximum; inactive = score below 0.9.

The target of assay [1] is Estrogen-related receptor gamma (Homo sapiens) (UniProt P62508). Briefly: ATG_ERRg_TRANS: Attagene TRANS-FACTORIAL HepG2 Assay for human Estrogen-Related Receptor gamma (ERRg) (AID 2282977; active = hit-call score of the fitted dose curve at least 0.9, where 1 is the maximum;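 note: hits increase reporter signal over DMSO so potencies reflect activators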). The following applies: HepG2 Attagene TRANS reporter, ERRg transactivation. The gist of the method:
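HepG2 cells transiently transfected with multiplexed GAL4-UAS reporter units and chimeric NR-Gal4 constructs were exposed to test chemicals for 24 h. Reporter mRNA was measured by RT-PCR, 6-FAM primer extension, HpaI digestion and capillary electrophoresis; gain-of-signal versus DMSO.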

Assay [2] deals with Oxysterols receptor LXR-alpha (Homo sapiens) (UniProt Q13133). Briefly: ATG_LXRa_TRANS: Attagene TRANS-FACTORIAL HepG2 Assay for human Liver X Receptor alpha (LXRa) (AID 2282980; active = hit-call score of the fitted dose curve at least 0.9, where 1 is the maximum). The following applies: HepG2 Attagene TRANS reporter, LXRa transactivation. The gist of the method: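 Transfect HepG2 with GAL4-UAS multiplex reporter constructs (TRANS format, chimeric receptor-GAL4); treat 24 h; extract RNA, reverse-transcribe, PCR-amplify, FAM-label, HpaI-digest; resolve fragments by capillary electrophoresis. Upward response vs DMSO.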

The target of assay [3] is Oxysterols receptor LXR-beta (Homo sapiens) (UniProt P55055). In words: ATG_LXRb_TRANS: Attagene TRANS-FACTORIAL HepG2 Assay for human Liver X Receptor beta (LXRb) (AID 2282981; active = hit-call score of the fitted dose curve at least 0.9, where 1 is the maximum). The settings on record: HepG2 Attagene TRANS GAL4-LXRb reporter, mRNA. A digest of the protocol: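 Gain-of-signal mRNA reporter endpoint, DMSO as negative control. Transiently transfected HepG2 cells carrying the NR-Gal4 chimera and GAL4-UAS reporter units were treated 24 h; transcripts quantified by RT-PCR and capillary electrophoresis fluorescence.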

Assay [4] deals with Hepatocyte nuclear factor 4-alpha (Homo sapiens) (UniProt P41235). Briefly: ATG_HNF4a_TRANS: Attagene TRANS-FACTORIAL HepG2 Assay for human Hepatocyte Nuclear Factor 4 alpha (HNF4a) (AID 2282982; active = hit-call score of the fitted dose curve at least 0.9, where 1 is the maximum). The following applies: HepG2 HNF4a transactivation reporter, mRNA readout. A digest of the protocol:
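Gain-of-signal mRNA induction, relative to DMSO vehicle, was read after 24 h compound treatment of HepG2 cells bearing transfected GAL4-UAS reporters. Detection used RT-PCR, 6-FAM primer extension and capillary electrophoresis.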

Assay [5] in a line: ATG_M_32_TRANS: Attagene TRANS-FACTORIAL HepG2 Assay for M32 Transcription Factor (Internal Marker) (AID 2282984; active = hit-call score of the fitted dose curve at least 0.9, where 1 is the maximum;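 note: transcript level of a background control reporter unit measured by RT-PCR and capillary electrophoresis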). The following applies: HepG2 Attagene TRANS M32 internal marker reporter. A digest of the protocol: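 Capillary electrophoresis of 6-FAM-labelled reporter fragments gives the signal; data fitted for gain over DMSO negative control. Source: HepG2 cells bearing transient multiple reporter transcription units, 24 h exposure.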

In assay [6] the target is Nuclear receptor subfamily 4 group A member 2 (Homo sapiens) (UniProt P43354). Briefly: ATG_NURR1_TRANS: Attagene TRANS-FACTORIAL HepG2 Assay for human Nuclear Receptor Related Protein 1 (NURR1) (AID 2282985; active = hit-call score of the fitted dose curve at least 0.9, where 1 is the maximum). The settings on record: HepG2 Attagene TRANS reporter, mRNA readout. A digest of the protocol:
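HepG2 / transient MRTU transfection / 24 h compound exposure / RT-PCR + CE fluorescence of reporter mRNA / gain-of-signal vs DMSO.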

Assay [7] deals with Transcriptional activator Myb (Homo sapiens) (UniProt P10242). Briefly: ATG_Myb_CIS: Attagene CIS-FACTORIAL HepG2 Assay for human Myeloblastosis (Myb) Proto-Oncogene Transcription Factor (AID 2282986). The following applies: HepG2 Attagene CIS-FACTORIAL Myb reporter transcription; actives raise or lower the signal. A digest of the protocol: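 Fluorescence signals from capillary electrophoresis of RT-PCR-amplified reporter cDNA give the read-out. Cells: HepG2 transfected with multiple cis-regulated reporter units. Exposure lasts 24 hours; DMSO defines baseline for gain or loss of signal.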

Assay [8] deals with Nuclear respiratory factor 1 (Homo sapiens) (UniProt Q16656). Briefly: ATG_NRF1_CIS: Attagene CIS-FACTORIAL HepG2 Assay for human Nuclear Respiratory Factor 1 (NRF1) Orphan Gene (AID 2282987). The settings on record: HepG2 NRF1 cis-element reporter, Attagene multiplex; actives raise or lower the signal. A digest of the protocol: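 Transcriptional reporter readout, one component of a 52-endpoint multiplexed HepG2 panel. Exposure 24 h; mRNA detected via RT-PCR and fluorescent capillary electrophoresis; fitting in both directions against DMSO.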

Assay [9] can be described thus: ATG_NFI_CIS: Attagene CIS-FACTORIAL HepG2 Assay for human Nuclear Factor I (NFI) (AID 2282989). The settings on record: HepG2 cis-regulatory reporter, NFI response element transcription; actives raise or lower the signal. The gist of the method:
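Read-out: reporter mRNA via RT-PCR plus capillary electrophoresis with fluorescence detection. Transiently transfected HepG2 (endogenous TF activity on cis promoters), 24 h compound exposure; gain or loss of signal fitted against DMSO.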

Assay [10] deals with Myc proto-oncogene protein (Homo sapiens) (UniProt P01106). Briefly: ATG_Myc_CIS: Attagene CIS-FACTORIAL HepG2 Assay for human Myelocytomatosis (Myc) Proto-Oncogene Transcription Factor (AID 2282990). The settings on record: HepG2, Attagene cis-reporter transcription factor activity; actives raise or lower the signal. A digest of the protocol:
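Read-out: fluorescent reporter mRNA fragments resolved by capillary electrophoresis after RT-PCR. Human HepG2 liver cells carried transfected cis-element reporter units and were dosed for 24 h. Gain or loss of signal fitted relative to DMSO baseline.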

Assay [11] can be described thus: ATG_NF_kB_CIS: Attagene CIS-FACTORIAL HepG2 Assay for human Nuclear Factor Kappa B (NF-kB) (AID 2282991). The settings on record: HepG2 Attagene cis-factorial NF-kB reporter mRNA; actives raise or lower the signal. The gist of the method: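 HepG2, transient multi-reporter transfection, cis promoter elements (endogenous TFs). 24 h exposure. Total RNA → RT → PCR → 6-FAM label → HpaI → CE. Gain/loss vs DMSO.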

Assay [12] can be described thus: ATG_NRF2_ARE_CIS: Attagene CIS-FACTORIAL HepG2 Assay for human Nuclear Factor Erythroid 2 Related Factor 2 (NFR2) response to Antioxidant Response Elements (ARE) (AID 2282992).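 For AC50: reporter mRNA level measured by RT-PCR and capillary electrophoresis fluorescence.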 The settings on record: HepG2 Attagene ARE/NRF2 reporter, transcription factor activity; actives raise or lower the signal. The gist of the method: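 Multiplexed reporter mRNA profiling in HepG2 after a 24 h chemical exposure. Curves fitted in both directions relative to DMSO negative control.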

The nature of assay [13]: ATG_Oct_MLP_CIS: Attagene CIS-FACTORIAL HepG2 Assay for human Octamer-Binding Transcription Factor (Oct) (AID 2282993). The following applies: HepG2 Attagene cis-factorial Oct reporter, mRNA; actives raise or lower the signal. A digest of the protocol:
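Read-out: reporter mRNA via RT-PCR plus capillary electrophoresis of 6-FAM-labelled fragments. Transiently transfected HepG2, 24 h exposure, endogenous TF activity on cis elements. Gain or loss of signal fitted relative to DMSO.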

Assay [14] concerns the target Glucocorticoid receptor (Homo sapiens) (UniProt P04150). Briefly: ATG_GR_TRANS: Attagene TRANS-FACTORIAL HepG2 Assay for human Glucocorticoid Receptor (GR) (AID 2282978; active = hit-call score of the fitted dose curve at least 0.9, where 1 is the maximum;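 note: activators score as hits since higher reporter transcript over DMSO is fitted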). The following applies: HepG2 Attagene TRANS GR reporter, mRNA transcription. A digest of the protocol:
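Measurement of GAL4-UAS-driven reporter mRNA in human HepG2 liver cells 24 h post-dosing, using RT-PCR with fluorescent labelling and capillary electrophoresis; the transfected constructs report exogenous NR-GAL4 chimera activity, fitted upward against DMSO.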

Assay [15] is described as follows: ATG_M_06_TRANS: Attagene TRANS-FACTORIAL HepG2 Assay for M06 Transcription Factor (Internal Marker) (AID 2282983; active = hit-call score of the fitted dose curve at least 0.9, where 1 is the maximum). The following applies: HepG2 Attagene TRANS M06 internal marker reporter. The gist of the method: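 Transfect HepG2 with MRTUs → dose compounds 24 h → isolate RNA, oligo(dT) RT → PCR with reporter primers → 6-FAM primer extension → HpaI digest → CE fragment analysis. Positive direction vs DMSO.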

In assay [16] the target is Cellular tumor antigen p53 (Homo sapiens) (UniProt P04637). In words: ATG_p53_CIS: Attagene CIS-FACTORIAL HepG2 Assay for human p53 Transcription Factor (AID 2282994). The settings on record: HepG2 p53 cis-element reporter, Attagene mRNA; actives raise or lower the signal. The gist of the method: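 Multiplexed reporter mRNA assay in human HepG2 liver cells; cis-regulated units report endogenous factor activity. Values come from bidirectional curve fitting against DMSO negative control after 24 h treatment.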

Assay [17] is described as follows: BSK_3C_TissueFactor: BioMAP Diversity Plus: 3C Assay for Tissue Factor Biomarker Activity (AID 2282997). The settings on record: BioMAP 3C HUVEC, tissue factor biomarker readout; actives raise or lower the signal. The gist of the method: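 ELISA read-out of Tissue Factor levels on human umbilical vein endothelium collected 24 h after chemical dosing. Gain or loss of signal was fitted relative to DMSO.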

The nature of assay [18]: BSK_3C_uPAR: BioMAP Diversity Plus: 3C Assay for Urokinase-type plasminogen activator receptor (uPAR) Biomarker Activity (AID 2282998). The following applies: BioMAP 3C HUVEC, uPAR biomarker ELISA; actives raise or lower the signal. The gist of the method:
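HUVEC primary cells; 24 h post-dose; uPAR by ELISA; gain or loss of signal fitted bidirectionally vs DMSO baseline.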

Assay [19] can be described thus: BSK_3C_VCAM1: BioMAP Diversity Plus: 3C Assay for Vascular cell adhesion molecule 1 (VCAM1) Biomarker Activity (AID 2282999). The following applies: BioMAP 3C HUVEC, VCAM1 ELISA, cytokine-stimulated; actives raise or lower the signal. The gist of the method: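 Human umbilical vein endothelial cells (3C system), biomarker read by ELISA 24 h after dosing; bidirectional fit against DMSO baseline. Cytotoxicity tracked by SRB total-protein staining in parallel cultures at biomarker time.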

Nuclear respiratory factor 1 (Homo sapiens), sequence (Q16656 whole entry, looked up): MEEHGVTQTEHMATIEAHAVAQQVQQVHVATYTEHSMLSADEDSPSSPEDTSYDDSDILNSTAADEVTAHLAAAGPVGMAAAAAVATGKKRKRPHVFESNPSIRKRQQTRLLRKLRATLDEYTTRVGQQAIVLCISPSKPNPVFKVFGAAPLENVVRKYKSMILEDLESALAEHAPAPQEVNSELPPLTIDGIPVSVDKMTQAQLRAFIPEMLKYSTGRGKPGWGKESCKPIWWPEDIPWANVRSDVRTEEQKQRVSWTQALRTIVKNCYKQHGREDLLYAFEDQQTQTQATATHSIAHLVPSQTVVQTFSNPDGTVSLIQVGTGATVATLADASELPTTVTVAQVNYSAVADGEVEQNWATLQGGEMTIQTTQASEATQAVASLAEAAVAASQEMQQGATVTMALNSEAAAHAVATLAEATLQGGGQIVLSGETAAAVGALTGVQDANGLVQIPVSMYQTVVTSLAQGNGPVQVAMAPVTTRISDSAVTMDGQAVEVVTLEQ
Hepatocyte nuclear factor 4-alpha (Homo sapiens), sequence (P41235 whole entry, looked up, the tested form may be a part): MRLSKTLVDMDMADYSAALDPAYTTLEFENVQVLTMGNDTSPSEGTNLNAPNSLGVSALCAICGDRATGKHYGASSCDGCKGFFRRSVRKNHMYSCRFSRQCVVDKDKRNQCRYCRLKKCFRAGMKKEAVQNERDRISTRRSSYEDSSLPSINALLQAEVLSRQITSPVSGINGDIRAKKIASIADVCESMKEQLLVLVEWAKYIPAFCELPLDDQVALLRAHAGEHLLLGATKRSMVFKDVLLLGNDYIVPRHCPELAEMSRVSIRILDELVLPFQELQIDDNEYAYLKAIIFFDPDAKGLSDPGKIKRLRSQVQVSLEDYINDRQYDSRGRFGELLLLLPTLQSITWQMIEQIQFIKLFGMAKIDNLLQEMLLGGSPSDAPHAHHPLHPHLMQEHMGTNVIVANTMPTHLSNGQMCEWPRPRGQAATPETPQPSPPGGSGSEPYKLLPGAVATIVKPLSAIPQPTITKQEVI
Nuclear receptor subfamily 4 group A member 2 (Homo sapiens), sequence (P43354 whole entry, looked up): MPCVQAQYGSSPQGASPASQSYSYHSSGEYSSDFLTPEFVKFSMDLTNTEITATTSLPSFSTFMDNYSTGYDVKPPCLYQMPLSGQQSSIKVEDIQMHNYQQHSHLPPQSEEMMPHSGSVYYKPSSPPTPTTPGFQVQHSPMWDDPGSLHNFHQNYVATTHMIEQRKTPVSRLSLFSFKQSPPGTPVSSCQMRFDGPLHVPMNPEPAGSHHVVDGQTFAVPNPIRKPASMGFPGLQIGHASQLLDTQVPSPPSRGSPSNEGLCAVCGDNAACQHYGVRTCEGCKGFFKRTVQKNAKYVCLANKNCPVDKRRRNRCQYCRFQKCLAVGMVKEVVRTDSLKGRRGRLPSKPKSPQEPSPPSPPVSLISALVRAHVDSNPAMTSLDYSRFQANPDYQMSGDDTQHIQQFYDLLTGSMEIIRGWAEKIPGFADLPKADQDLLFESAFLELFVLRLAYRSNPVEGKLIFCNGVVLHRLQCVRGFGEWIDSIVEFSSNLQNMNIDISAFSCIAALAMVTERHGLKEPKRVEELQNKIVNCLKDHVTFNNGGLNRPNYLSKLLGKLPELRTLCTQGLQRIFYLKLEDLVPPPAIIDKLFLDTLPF
Glucocorticoid receptor (Homo sapiens), sequence (P04150 whole entry, looked up, the tested form may be a part): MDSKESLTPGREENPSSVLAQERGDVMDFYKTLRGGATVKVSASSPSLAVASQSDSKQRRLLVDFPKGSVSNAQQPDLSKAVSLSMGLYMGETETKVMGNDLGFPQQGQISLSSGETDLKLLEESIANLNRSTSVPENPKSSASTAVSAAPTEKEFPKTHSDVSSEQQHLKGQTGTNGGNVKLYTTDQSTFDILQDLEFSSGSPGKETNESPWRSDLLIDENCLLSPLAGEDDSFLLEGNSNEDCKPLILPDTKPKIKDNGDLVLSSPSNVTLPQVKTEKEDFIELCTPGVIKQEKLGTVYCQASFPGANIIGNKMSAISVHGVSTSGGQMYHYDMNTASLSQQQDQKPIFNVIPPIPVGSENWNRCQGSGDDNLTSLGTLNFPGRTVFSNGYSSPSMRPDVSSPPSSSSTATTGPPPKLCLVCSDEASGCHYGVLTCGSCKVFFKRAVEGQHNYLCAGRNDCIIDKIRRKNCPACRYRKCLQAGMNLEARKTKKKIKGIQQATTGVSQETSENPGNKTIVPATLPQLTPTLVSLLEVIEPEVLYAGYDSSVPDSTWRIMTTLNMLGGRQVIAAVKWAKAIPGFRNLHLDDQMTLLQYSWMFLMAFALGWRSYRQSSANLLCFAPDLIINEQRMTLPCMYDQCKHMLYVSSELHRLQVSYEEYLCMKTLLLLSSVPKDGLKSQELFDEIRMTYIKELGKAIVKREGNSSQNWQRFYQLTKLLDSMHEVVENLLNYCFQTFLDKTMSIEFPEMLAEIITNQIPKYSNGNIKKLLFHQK
Transcriptional activator Myb (Homo sapiens), sequence (P10242 whole entry, looked up): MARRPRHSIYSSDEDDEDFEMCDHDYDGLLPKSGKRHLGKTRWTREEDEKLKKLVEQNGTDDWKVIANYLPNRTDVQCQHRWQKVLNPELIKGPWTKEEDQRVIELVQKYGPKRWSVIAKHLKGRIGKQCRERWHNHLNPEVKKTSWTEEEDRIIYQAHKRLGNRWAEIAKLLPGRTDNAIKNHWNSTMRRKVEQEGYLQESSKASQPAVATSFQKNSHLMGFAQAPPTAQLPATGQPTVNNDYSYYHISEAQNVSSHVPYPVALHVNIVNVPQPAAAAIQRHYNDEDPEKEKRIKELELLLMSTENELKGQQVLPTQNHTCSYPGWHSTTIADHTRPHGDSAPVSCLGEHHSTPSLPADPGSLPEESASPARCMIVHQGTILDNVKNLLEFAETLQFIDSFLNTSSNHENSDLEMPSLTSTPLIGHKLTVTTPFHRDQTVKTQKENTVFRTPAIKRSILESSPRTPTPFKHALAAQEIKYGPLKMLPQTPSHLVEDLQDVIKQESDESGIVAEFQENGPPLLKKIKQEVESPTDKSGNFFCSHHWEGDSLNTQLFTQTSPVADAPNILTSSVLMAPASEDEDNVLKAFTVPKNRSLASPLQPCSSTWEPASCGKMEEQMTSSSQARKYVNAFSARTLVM
Oxysterols receptor LXR-alpha (Homo sapiens), sequence (Q13133 whole entry, looked up, the tested form may be a part): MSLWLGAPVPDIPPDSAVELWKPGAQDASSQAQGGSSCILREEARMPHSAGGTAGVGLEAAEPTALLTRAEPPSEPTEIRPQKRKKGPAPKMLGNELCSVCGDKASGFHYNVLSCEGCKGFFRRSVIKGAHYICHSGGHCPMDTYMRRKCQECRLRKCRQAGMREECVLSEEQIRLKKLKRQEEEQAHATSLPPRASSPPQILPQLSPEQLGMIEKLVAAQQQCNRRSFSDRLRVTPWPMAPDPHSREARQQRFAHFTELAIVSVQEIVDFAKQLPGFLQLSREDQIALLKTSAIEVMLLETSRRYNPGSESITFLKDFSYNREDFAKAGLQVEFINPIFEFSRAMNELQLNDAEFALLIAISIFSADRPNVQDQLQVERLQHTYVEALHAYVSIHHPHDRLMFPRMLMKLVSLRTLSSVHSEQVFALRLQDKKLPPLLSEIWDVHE
Estrogen-related receptor gamma (Homo sapiens), sequence (P62508 whole entry, looked up, the tested form may be a part): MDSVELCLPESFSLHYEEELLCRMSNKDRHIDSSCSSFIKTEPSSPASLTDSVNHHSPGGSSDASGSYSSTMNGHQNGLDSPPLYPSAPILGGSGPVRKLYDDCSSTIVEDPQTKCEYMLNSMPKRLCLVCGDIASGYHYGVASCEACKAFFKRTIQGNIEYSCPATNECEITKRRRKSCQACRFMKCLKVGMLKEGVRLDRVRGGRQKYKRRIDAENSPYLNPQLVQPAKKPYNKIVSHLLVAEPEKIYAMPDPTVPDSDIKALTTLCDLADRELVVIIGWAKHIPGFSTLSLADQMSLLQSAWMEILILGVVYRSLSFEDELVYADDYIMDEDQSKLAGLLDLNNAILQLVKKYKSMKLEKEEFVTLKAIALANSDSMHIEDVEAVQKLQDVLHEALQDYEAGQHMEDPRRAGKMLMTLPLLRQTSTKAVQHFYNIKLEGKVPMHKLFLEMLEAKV
Myc proto-oncogene protein (Homo sapiens), sequence (P01106 whole entry, looked up, the tested form may be a part): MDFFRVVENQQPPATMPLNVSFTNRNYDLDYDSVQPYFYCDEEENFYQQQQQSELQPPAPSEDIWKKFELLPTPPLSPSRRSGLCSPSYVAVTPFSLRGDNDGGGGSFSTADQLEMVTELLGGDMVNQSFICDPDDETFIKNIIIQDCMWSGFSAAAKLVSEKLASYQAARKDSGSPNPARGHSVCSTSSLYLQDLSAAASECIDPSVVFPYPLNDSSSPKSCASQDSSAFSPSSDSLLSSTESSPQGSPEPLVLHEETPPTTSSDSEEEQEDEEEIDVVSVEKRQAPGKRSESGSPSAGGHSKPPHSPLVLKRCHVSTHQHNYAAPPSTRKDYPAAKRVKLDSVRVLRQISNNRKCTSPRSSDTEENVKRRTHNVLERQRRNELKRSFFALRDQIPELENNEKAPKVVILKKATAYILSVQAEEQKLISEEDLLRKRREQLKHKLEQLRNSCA
Cellular tumor antigen p53 (Homo sapiens), sequence (P04637 whole entry, looked up): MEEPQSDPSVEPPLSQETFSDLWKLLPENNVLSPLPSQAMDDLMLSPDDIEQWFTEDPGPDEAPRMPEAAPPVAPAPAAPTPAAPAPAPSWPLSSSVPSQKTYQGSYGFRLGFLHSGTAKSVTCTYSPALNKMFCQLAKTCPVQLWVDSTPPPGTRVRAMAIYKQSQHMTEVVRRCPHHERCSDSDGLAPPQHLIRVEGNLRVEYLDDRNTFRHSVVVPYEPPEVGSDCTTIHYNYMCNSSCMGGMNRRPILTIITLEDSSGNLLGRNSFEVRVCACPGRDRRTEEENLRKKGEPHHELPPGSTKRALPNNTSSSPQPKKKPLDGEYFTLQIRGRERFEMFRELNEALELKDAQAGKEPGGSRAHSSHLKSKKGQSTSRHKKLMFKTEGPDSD

Take `CCCCOCCOCCOCCO`: the molecule was classed as inactive in [1], in assay [2], in assay [3], in [4], in assay [5] and in assay [6]. Also, the molecule was called inactive in [7], in assay [8], in [9], in assay [10], in assay [11] and in [12]. Also, in [13], the call was inactive.
`O=C(O)c1ccc(C(=O)O)c(C(=O)O)c1`: the outcome in [1], in assay [14], in [2], in [15], in assay [5] and in [6] was inactive. The molecule was classed as inactive in [7], in assay [8], in assay [9], in [10], in [11] and in assay [12]. The result in [13] was inactive.
On to `O=C1CCC(=O)N1`, for which the outcome in assay [1], in [14], in [2], in assay [15], in [5] and in assay [6] was inactive. Moreover, the outcome in [7], in [8], in assay [9], in assay [10], in assay [11] and in [12] was inactive. The call in assay [13] and in [16] was inactive.
As to `Cc1cc(O)c(C)c(C)c1O`, the call in assay [1], in [2], in assay [15], in assay [5], in assay [6] and in assay [7] was inactive. Besides, the result in [8], in assay [9], in assay [10], in assay [13] and in assay [16] was inactive. In addition, the AC50 in assay [11] is 50.7 µM (active); in assay [12], 18.8 µM (active).
As for `C[C@]12CC[C@@H]3c4ccc(O)cc4CC[C@H]3[C@@H]1CC[C@@H]2O`, the outcome in assay [1], in assay [14], in assay [2], in assay [3], in assay [4] and in assay [15] was inactive. In addition, the result in assay [5], in assay [6], in [7], in [8], in [9] and in assay [10] was inactive. Further, the molecule was classed as inactive in assay [12], in assay [13], in assay [16] and in [19]. In addition, the AC50 in [9] is 146 µM (active); in assay [16] it was 19.8 µM (active) and 21.3 µM (active) and 12.8 µM (active); in assay [17], 20 µM (active); in assay [18], 11.9 µM (active).
As to `Cc1cccc(C)c1`, the molecule was classed as inactive in assay [1], in assay [14], in [2], in [15], in [6] and in assay [7]. Also, the molecule was classed as inactive in assay [8], in [9], in [10], in assay [12] and in assay [13].
With `O=C(O)c1cc2ccccc2cc1O`, the molecule was called inactive in assay [1], in [2], in [3], in assay [4], in assay [15] and in [5]. Also, the molecule was classed as inactive in [6], in assay [7], in assay [8], in assay [9], in assay [10] and in [11]. The result in [12] and in assay [13] was inactive.
For the molecule `CCCCC1CCCCC(=O)O1` (stereo unspecified), the molecule was classed as inactive in [1], in assay [14], in assay [3], in assay [4], in assay [15] and in assay [7]. Also, the call in assay [8], in assay [10], in [11], in assay [12], in [13] and in assay [16] was inactive.
As for `Cc1cccc(O)c1`, the molecule was called inactive in [1], in [14], in assay [15], in [5], in [6] and in assay [7]. The result in [8], in assay [10], in [12], in assay [13] and in assay [16] was inactive.
